# Test results as given in PubChem BioAssay.
# Values joined by “and” are separate entries in the source; they are usually repeats but may differ in a detail not shown here. Equal values may be shown once. Records with an inconclusive call do not appear. Active and inactive are the calls of the source.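 The calls were made as follows, unless noted: active = mean z-score across replicates of 1.96 or higher in either the MELAS or the Rieske mutant cell line; inactive = the rest.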
# Columns and labels:
# [1] = biological target: ATP-dependent translocase ABCB1 (Homo sapiens) (UniProt P08183); experiment: MDR1 (ABCB1) efflux transporter inhibition, cell-based (AID 377; in the data active = fluorescence slope change above about 50%); conditions: MDR1-expressing cells, fluorescent substrate accumulation slope; stronger effect = higher value; concentration not given here
# Chain of ATP-dependent translocase ABCB1 (Homo sapiens) (P08183 whole entry, looked up): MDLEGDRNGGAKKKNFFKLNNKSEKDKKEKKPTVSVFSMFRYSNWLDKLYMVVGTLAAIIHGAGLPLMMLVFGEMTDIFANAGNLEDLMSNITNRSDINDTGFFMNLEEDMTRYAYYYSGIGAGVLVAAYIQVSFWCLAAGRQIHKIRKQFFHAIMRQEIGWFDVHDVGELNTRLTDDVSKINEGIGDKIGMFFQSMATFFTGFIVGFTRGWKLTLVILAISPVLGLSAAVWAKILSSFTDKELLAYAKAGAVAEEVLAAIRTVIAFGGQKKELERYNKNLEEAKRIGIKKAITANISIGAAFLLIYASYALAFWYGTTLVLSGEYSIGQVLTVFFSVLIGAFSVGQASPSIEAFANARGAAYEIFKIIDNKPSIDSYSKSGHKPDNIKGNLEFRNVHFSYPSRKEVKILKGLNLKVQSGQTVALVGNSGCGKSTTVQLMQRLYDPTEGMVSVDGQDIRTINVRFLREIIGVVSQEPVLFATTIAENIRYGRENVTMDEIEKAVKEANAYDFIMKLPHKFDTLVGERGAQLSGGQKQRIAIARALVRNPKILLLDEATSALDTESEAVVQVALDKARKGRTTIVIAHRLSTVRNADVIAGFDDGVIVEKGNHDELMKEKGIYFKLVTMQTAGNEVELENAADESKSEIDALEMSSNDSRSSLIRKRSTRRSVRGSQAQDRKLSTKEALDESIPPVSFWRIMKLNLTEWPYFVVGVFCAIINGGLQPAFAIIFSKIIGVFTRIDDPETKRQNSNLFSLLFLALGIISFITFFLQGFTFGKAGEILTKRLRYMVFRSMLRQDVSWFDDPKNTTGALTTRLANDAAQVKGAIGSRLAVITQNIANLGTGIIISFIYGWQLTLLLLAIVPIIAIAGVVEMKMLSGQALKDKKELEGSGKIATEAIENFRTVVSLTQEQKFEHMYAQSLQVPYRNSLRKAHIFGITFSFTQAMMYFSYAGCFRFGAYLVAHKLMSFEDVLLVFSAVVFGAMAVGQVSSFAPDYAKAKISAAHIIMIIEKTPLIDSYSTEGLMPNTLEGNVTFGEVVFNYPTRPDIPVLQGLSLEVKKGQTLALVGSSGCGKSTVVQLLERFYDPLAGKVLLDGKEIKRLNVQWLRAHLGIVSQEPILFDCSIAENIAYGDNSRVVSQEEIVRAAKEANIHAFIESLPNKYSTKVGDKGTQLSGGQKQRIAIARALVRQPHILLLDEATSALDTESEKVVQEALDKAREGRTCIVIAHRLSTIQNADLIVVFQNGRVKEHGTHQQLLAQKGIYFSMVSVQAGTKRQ
# [2] = hESC survival regulators, cell-based (AID 493140; call rule not given here;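 also: cells exposed to compounds for four days before counting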); conditions: human embryonic stem cell survival screen; stronger effect = higher value
# [3] = liver-stage malaria parasite growth inhibition, primary screen, cell-based, HepG2, luciferase luminescence, HepG2 viability (AID 624349; in the data active = parasite load remaining mostly below about 12%, no sharp cut-off; inactive = mostly above about 10%;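 also: 100% = mean of DMSO negative control wells on the same plate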); conditions: P. berghei liver stage in HepG2, luciferase luminescence, concentration not given here; parasite load remaining: stronger effect = lower value; viability: measured here: HepG2 viability without parasites
# [4] = stimulators of nuclear beta-catenin in C2C12, primary screen, imaging, WNT3A-conditioned medium, mouse C2C12, NPC library (AID 1117326; in the data active = nuclear beta-catenin stimulation mostly above about 4.2%, no sharp cut-off; inactive = mostly below about 10%); conditions: stronger effect = higher value
# [5] = stimulators of insulin release from INS-1E, primary screen, cell-based, 5 mM glucose, NPC library (AID 1117329;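 active = compound raises insulin release from rat beta cells at 5 mM glucose, no numeric limit stated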); conditions: rat INS-1E insulin secretion, at 10 µM, stronger effect = higher value
# [6] = growth inhibition of GSK3B-pretreated HCT116 cells – cell-based, CellTiter-Glo, 0.2 to 20 µM (AID 1117336;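 active = compounds lowering colon cancer cell viability after pretreatment blocking the GSK3B kinase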); conditions: HCT116 viability after GSK3B inhibitor, at 20 µM, stronger effect = higher value
# [7] = inhibition of endothelial tube formation, primary screen, imaging, VEGF stimulated, CD31 staining, tube area, NPC library (AID 1117340;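 active = compound that reduces growth-factor-driven endothelial tube area in a mixed cell culture, no cutoff stated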); conditions: VEGF-stimulated ADSC/ECFC co-culture, at 10 µM, stronger effect = higher value
# [8] = glucagon-like peptide 1 release enhancers, primary assay, NCI-H716 cell line, NPC library (AID 1117341;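 active = compound raises GLP1 secretion from the human gut endocrine cells, with no numeric limit stated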); conditions: NCI-H716 cells, at 10 µM, stronger effect = higher value
# [9] = HCT116 colon cancer cell growth inhibition, primary screen, CellTiter-Glo luminescence, NPC library (AID 1117342;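 active = compounds that lower survival of HCT116 colon cancer cells in the luminescence readout, no numeric limit stated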); conditions: at 20 µM (top of the series)
# [10] = CellTiter-Glo luminescent readout of SW480 viability loss, NPC library primary (AID 1117343;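 active = compounds that lower viability of the colon cancer cells in the luminescence readout, with no numeric limit stated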); conditions: CellTiter-Glo luminescence; at 20 µM (top of the series) unless noted
# [11] = decreased DLD-1 cellular survival, CellTiter-Glo luminescent readout, NPC compound collection, primary HTS (AID 1117346;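 active = compounds that lower survival of DLD-1 colon cancer cells in the luminescence readout, no cutoff given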); conditions: DLD-1 viability, CellTiter-Glo luminescence; at 20 µM (top of the series)
# [12] = sensitizers of A549 cells to miR-34 induction, primary screen, imaging, A549 dox-inducible miR-34, nuclei and caspase counts (AID 1347080;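 active = compounds whose cell count with miR-34 switched on is under 0.7 times the count with it off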); conditions: A549 miR-34 inducible, Hoechst nuclei count, 48 h
# [13] = survival rescue of mitochondrial mutant cells in low glucose, primary screen, MELAS cybrids, Rieske KO mouse fibroblasts, CellTiter-Glo (AID 1508586);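 also: z relative to plate mean and SD of compound and empty wells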
# [14] = viability rescue of complex I mutant cybrids, primary screen, cell-based, galactose medium, ATP luminescence (AID 1645843;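 active = z-score of at least 1.8 in each of two replicates, scored against plate mean and spread of sample wells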;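 also: positive z means more ATP and so rescue of galactose-driven cybrid death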); conditions: complex I mutant cybrid cells, 72 h, stronger effect = higher value
# [15] = biological target: NAD(+) hydrolase SARM1 (Homo sapiens) (UniProt Q6SZW1); experiment: SARM1 TIR NADase inhibitors, cell lysate, NAD-Glo luminescence (AID 1508614;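 active = compound whose remaining NAD level is above about 45 nM, limit read from the data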;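 also: higher remaining NAD means stronger inhibition of SARM1 NADase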); conditions: SAM-TIR HEK293T lysate NADase, at 1 µM, stronger effect = higher value
# Chain of NAD(+) hydrolase SARM1 (Homo sapiens) (Q6SZW1 whole entry, looked up, the tested form may be a part): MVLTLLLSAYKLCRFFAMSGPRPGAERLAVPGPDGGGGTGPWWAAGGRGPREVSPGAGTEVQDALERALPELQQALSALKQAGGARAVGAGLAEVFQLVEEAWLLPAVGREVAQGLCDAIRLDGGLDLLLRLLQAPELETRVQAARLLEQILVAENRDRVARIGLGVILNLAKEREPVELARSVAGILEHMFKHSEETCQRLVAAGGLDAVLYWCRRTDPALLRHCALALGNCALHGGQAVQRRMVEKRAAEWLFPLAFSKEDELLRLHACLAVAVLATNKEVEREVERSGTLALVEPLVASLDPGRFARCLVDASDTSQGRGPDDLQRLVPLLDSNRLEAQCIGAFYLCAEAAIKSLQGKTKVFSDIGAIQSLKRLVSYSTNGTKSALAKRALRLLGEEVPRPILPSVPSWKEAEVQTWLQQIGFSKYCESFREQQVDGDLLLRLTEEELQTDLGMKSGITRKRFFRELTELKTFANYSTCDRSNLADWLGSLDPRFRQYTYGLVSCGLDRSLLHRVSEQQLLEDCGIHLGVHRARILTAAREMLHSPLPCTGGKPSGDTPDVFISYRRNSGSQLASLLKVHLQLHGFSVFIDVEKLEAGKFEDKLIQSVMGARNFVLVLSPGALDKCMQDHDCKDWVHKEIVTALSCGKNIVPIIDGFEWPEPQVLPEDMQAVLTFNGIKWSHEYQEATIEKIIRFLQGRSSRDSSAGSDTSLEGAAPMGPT
# [16] = biological target: Mitogen-activated protein kinase 7 (Homo sapiens) (UniProt Q13164); experiment: ERK5 transactivation activators in reporter cells, primary screen, cell-based, HTS (AID 1508626;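 active = luciferase signal above three times the same-plate solvent-only control wells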;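 also: luciferase driven by Gal4-ERK5 fusion binding five Gal4 sites before minimal TATA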); conditions: HeLa Gal4-ERK5 transactivation, 18 h, at 5 µM, stronger effect = higher value
# Chain of Mitogen-activated protein kinase 7 (Homo sapiens) (Q13164 whole entry, looked up, the tested form may be a part): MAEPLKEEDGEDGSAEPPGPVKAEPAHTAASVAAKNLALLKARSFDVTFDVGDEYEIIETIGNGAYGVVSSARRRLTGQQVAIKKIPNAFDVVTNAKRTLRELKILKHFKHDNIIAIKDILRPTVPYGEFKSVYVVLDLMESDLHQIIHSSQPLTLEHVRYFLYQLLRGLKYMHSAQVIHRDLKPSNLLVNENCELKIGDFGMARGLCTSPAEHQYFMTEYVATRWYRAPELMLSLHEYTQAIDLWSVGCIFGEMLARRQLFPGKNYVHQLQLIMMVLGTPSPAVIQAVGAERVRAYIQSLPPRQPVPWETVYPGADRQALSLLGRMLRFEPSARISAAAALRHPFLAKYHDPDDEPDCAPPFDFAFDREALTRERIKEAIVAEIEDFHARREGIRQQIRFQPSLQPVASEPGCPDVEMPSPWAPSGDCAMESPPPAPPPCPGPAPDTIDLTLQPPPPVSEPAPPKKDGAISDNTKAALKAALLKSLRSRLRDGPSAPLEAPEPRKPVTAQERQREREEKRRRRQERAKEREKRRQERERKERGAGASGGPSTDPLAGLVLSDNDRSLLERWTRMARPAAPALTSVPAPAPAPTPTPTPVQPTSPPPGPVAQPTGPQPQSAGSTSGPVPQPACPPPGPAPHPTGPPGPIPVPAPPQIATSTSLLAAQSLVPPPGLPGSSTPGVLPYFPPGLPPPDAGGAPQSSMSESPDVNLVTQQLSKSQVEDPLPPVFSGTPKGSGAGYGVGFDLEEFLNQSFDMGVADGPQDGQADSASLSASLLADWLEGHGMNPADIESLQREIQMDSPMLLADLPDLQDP
# [17] = stronger effect = lower value, cell number ratio, induced over uninduced
# [18] = measured here: relative caspase fold change +Dox/-Dox
# [19] = measured here: total cells with miR-34 induction, stronger effect = lower value
# [20] = measured here: total cells without miR-34 induction
# [21] = MELAS cybrid survival, CellTiter-Glo 48 h, stronger effect = higher value
# [22] = Rieske KO mouse fibroblast survival, CellTiter-Glo 72 h
smiles,measurement,setting,value
OCCOCCN1CCN(C(c2ccccc2)c2ccc(Cl)cc2)CC1 (configuration not stated),fluorescence slope change,[1],127% (active)
same,survival,[2],12.3 (inactive)
same,parasite load remaining,[3],40.8% (inactive) and 106% (inactive)
same,viability,[3],45.3% and 147%
same,nuclear beta-catenin stimulation,[4]; at 10 µM,3.6% (inactive)
same,nuclear beta-catenin stimulation,"[4]; stimulation, at 2 µM",2.4%
same,insulin secretion stimulation,[5],4.2% (inactive)
same,viability decrease,[6],-78.9% (inactive)
same,tube area decrease,[7],28% (inactive)
same,GLP1 secretion stimulation,[8],13.3% (inactive)
same,inhibition of viability,[9],38.2% (inactive)
same,viability decrease (inhibition),[10],46.4% (inactive)
same,viability decrease (inhibition),[11],14.4% (inactive)
same,fold change,[12]; [17],0.893 (inactive) and 0.907 (inactive) and 0.862 (inactive)
same,fold change,[12]; [18],1.48 and 0.309 and 0.812
same,cell count,[12]; [19],8690 and 7710 and 8370
same,cell count,[12]; [20],9730 and 8500 and 9700
same,z-score,[13]; [21],-0.954 (inactive) and -0.244 (inactive) and -0.546 (inactive)
same,z-score,[13]; [22],0.434 and -0.172 and -0.069
same,z-score,[14],-0.645 (inactive)
CCN(CC)C(=O)/C(C#N)=C/c1cc(O)c(O)c([N+](=O)[O-])c1,parasite load remaining,[3],40.1% (inactive)
same,viability,[3],102%
same,nuclear beta-catenin stimulation,[4]; at 10 µM,-0.4% (inactive)
same,nuclear beta-catenin stimulation,"[4]; stimulation, at 2 µM",1.2%
same,insulin secretion stimulation,[5],1.5% (inactive)
same,viability decrease,[6],36% (inactive)
same,tube area decrease,[7],61.4% (active)
same,GLP1 secretion stimulation,[8],0% (inactive)
same,inhibition of viability,[9],29.2% (inactive)
same,viability decrease (inhibition),[10],92.4% (active)
same,viability decrease (inhibition),[11],35.8% (inactive)
same,fold change,[12]; [17],0.873 (inactive)
same,fold change,[12]; [18],0.914
same,cell count,[12]; [19],10100
same,cell count,[12]; [20],11500
same,z-score,[13]; [21],-0.387 (inactive) and -1.06 (inactive)
same,z-score,[13]; [22],-0.365 and -0.513
same,remaining NAD,[15],10 nM (inactive)
same,z-score,[14],0.125 (inactive)
CC[C@H](c1ccc(O)cc1)[C@@H](CC)c1ccc(O)cc1,parasite load remaining,[3],16.7% (inactive)
same,viability,[3],82%
same,nuclear beta-catenin stimulation,[4]; at 10 µM,11.6% (inactive)
same,nuclear beta-catenin stimulation,"[4]; stimulation, at 2 µM",2.5%
same,insulin secretion stimulation,[5],1.4% (inactive)
same,viability decrease,[6],89.6% (active)
same,tube area decrease,[7],20.9% (inactive)
same,GLP1 secretion stimulation,[8],40% (active)
same,inhibition of viability,[9],97% (active)
same,viability decrease (inhibition),[10],118% (active)
same,viability decrease (inhibition),[11],101% (active)
same,fold change,[12]; [17],0.78 (inactive)
same,fold change,[12]; [18],0.948
same,cell count,[12]; [19],7720
same,cell count,[12]; [20],9900
same,z-score,[13]; [21],-1.4 (inactive)
same,z-score,[13]; [22],-0.231
same,remaining NAD,[15],10 nM (inactive)
same,z-score,[14],-0.325 (inactive)
C=C1C[C@H]2[C@@H]3C=C(C)C4=CC(=O)CC[C@]4(C)[C@H]3CC[C@]2(C)[C@@]1(OC(C)=O)C(C)=O,parasite load remaining,[3],14.5% (inactive)
same,viability,[3],66%
same,nuclear beta-catenin stimulation,[4]; at 10 µM,-0.2% (inactive)
same,nuclear beta-catenin stimulation,"[4]; stimulation, at 2 µM",0.8%
same,insulin secretion stimulation,[5],0.5% (inactive)
same,viability decrease,[6],37.4% (inactive)
same,tube area decrease,[7],-17.7% (inactive)
same,GLP1 secretion stimulation,[8],-1.4% (inactive)
same,inhibition of viability,[9],62% (active)
same,viability decrease (inhibition),[10],61.1% (active)
same,viability decrease (inhibition),[11],53.6% (active)
same,fold change,[12]; [17],0.868 (inactive)
same,fold change,[12]; [18],1.42
same,cell count,[12]; [19],5790
same,cell count,[12]; [20],6660
same,z-score,[13]; [21],0.533 (inactive) and 0.334 (inactive)
same,z-score,[13]; [22],0.392 and 1.14
same,remaining NAD,[15],15 nM (inactive)
same,luciferase signal,[16],64 AU (inactive)
same,z-score,[14],-0.29 (inactive)
C#C[C@]1(OC(C)=O)CC[C@H]2[C@@H]3CCC4=C[C@@H](OC(C)=O)CC[C@@H]4[C@H]3CC[C@@]21C,survival,[2],3.67 (inactive)
same,parasite load remaining,[3],82.1% (inactive)
same,viability,[3],93.8%
same,nuclear beta-catenin stimulation,[4]; at 10 µM,4.6% (inactive)
same,nuclear beta-catenin stimulation,"[4]; stimulation, at 2 µM",2.1%
same,insulin secretion stimulation,[5],0.1% (inactive)
same,viability decrease,[6],-55.2% (inactive)
same,tube area decrease,[7],-2.9% (inactive)
same,GLP1 secretion stimulation,[8],-2.3% (inactive)
same,inhibition of viability,[9],45% (inactive)
same,viability decrease (inhibition),[10],80.6% (active)
same,viability decrease (inhibition),[11],64.6% (active)
same,fold change,[12]; [17],0.877 (inactive)
same,fold change,[12]; [18],1.09
same,cell count,[12]; [19],9000
same,cell count,[12]; [20],10300
same,z-score,[13]; [21],-0.135 (inactive)
same,z-score,[13]; [22],0.556
same,remaining NAD,[15],10 nM (inactive)
same,luciferase signal,[16],64 AU (inactive)
CCCC(=O)OCOC(=O)C1=C(C)NC(C)=C(C(=O)OC)C1c1cccc(Cl)c1Cl (configuration not stated),nuclear beta-catenin stimulation,[4]; at 10 µM,15.7% (inactive)
same,nuclear beta-catenin stimulation,"[4]; stimulation, at 2 µM",12.3%
same,insulin secretion stimulation,[5],3.9% (inactive)
same,viability decrease,[6],-9.1% (inactive)
same,tube area decrease,[7],-4.1% (inactive)
same,GLP1 secretion stimulation,[8],5.1% (inactive)
same,inhibition of viability,[9],25.4% (inactive)
same,viability decrease (inhibition),[10],6.5% (inactive)
same,viability decrease (inhibition),[11],14.3% (inactive)
same,fold change,[12]; [17],0.959 (inactive) and 0.978 (inactive)
same,fold change,[12]; [18],0.415 and 0.463
same,cell count,[12]; [19],8260 and 7700
same,cell count,[12]; [20],8610 and 7870
same,z-score,[13]; [21],0.611 (inactive) and -0.319 (inactive)
same,z-score,[13]; [22],-0.278 and 0.00408
same,z-score,[14],-1.31 (inactive)
C=CCNC(N)=S,nuclear beta-catenin stimulation,[4]; at 10 µM,5.1% (inactive)
same,nuclear beta-catenin stimulation,"[4]; stimulation, at 2 µM",2.3%
same,insulin secretion stimulation,[5],-0.8% (inactive)
same,viability decrease,[6],-2.15% (inactive)
same,tube area decrease,[7],-31.3% (inactive)
same,GLP1 secretion stimulation,[8],-0.3% (inactive)
same,inhibition of viability,[9],-19.1% (inactive)
same,viability decrease (inhibition),[10],23.8% (active)
same,viability decrease (inhibition),[11],-4.7% (inactive)
same,fold change,[12]; [17],0.867 (inactive) and 0.831 (inactive)
same,fold change,[12]; [18],1.24 and 0.686
same,cell count,[12]; [19],7540 and 8140
same,cell count,[12]; [20],8690 and 9790
same,z-score,[13]; [21],-0.239 (inactive)
same,z-score,[13]; [22],-0.148
same,remaining NAD,[15],10 nM (inactive)
CN1CCCC(CC2c3ccccc3Sc3ccccc32)C1 (configuration not stated),fluorescence slope change,[1],182% (active)
same,survival,[2],1.75 (inactive)
same,parasite load remaining,[3],16% (inactive) and 60.9% (inactive)
same,viability,[3],59.4% and 67.6%
same,nuclear beta-catenin stimulation,[4]; at 10 µM,0.2% (inactive)
same,nuclear beta-catenin stimulation,"[4]; stimulation, at 2 µM",1.3%
same,insulin secretion stimulation,[5],20.3% (active)
same,viability decrease,[6],45.1% (inactive)
same,tube area decrease,[7],54.2% (active)
same,GLP1 secretion stimulation,[8],20% (active)
same,inhibition of viability,[9],86% (active)
same,viability decrease (inhibition),[10],110% (active)
same,viability decrease (inhibition),[11],77.8% (active)
same,fold change,[12]; [17],0.892 (inactive)
same,fold change,[12]; [18],1.45
same,cell count,[12]; [19],6900
same,cell count,[12]; [20],7740
same,z-score,[13]; [21],-0.486 (inactive)
same,z-score,[13]; [22],0.0453
COCC(=O)Nc1c(I)c(C(=O)NCC(O)CO)c(I)c(C(=O)N(C)CC(O)CO)c1I (configuration not stated),survival,[2],1.33 (inactive)
same,parasite load remaining,[3],103% (inactive)
same,viability,[3],104%
same,nuclear beta-catenin stimulation,[4]; at 10 µM,3% (inactive)
same,nuclear beta-catenin stimulation,"[4]; stimulation, at 2 µM",2.8%
same,insulin secretion stimulation,[5],3.5% (inactive)
same,viability decrease,[6],-12.6% (inactive)
same,tube area decrease,[7],-13.9% (inactive)
same,GLP1 secretion stimulation,[8],-1.2% (inactive)
same,inhibition of viability,[9],-4.47% (inactive)
same,viability decrease (inhibition),[10],-13% (inactive)
same,viability decrease (inhibition),[11],-7.9% (inactive)
same,fold change,[12]; [17],0.856 (inactive)
same,fold change,[12]; [18],1.69
same,cell count,[12]; [19],8610
same,cell count,[12]; [20],10100
same,z-score,[13]; [21],-0.386 (inactive)
same,z-score,[13]; [22],-1.03
